Assay results reported in paper PMC10812921, “Transcriptional Coactivator BOB1 (OBF1, OCA-B) Modulates the Specificity of DNA Recognition by the POU-Domain Factors OCT1 and OCT2 in a Monomeric Configuration”.

What follows are sequences tested against POU1 (OCT1 POU domain);BOB1 (OBF1, OCA-B) (human;human, UniProt P14859;Q16633 260-458;1-256, |) (assay: EMSA-SELEX-seq; with BOB1 (ternary complex band); 20 mM Tris-HCl pH 7.6, 140 mM NaCl, 10% glycerol, 0.5 mM EDTA, 0.05% Triton X-100, 0.1 mg/mL BSA, 0.1 mg/mL poly(dI-dC), 5 mM DTT, room temperature, 20 min; high values mean tight binding). Settings: protein: recombinant;recombinant; copies: 1;1; dsDNA, one strand shown.
Outline: (§1)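 After expression in E. coli BL21, tagged POU-domain proteins were purified under denaturing conditions and then renatured. Each binding reaction held 30 ng protein and 300 ng of a PCR-amplified double-stranded random 35-nt library in 20 μL Tris–HCl pH 7.6 binding buffer, with or without 28 ng coactivator protein, for 20 min at RT. Bands holding complexes were cut from native 6% PAGE, eluted and PCR-amplified across four rounds, and the output was Illumina-sequenced. The value given for binding preference is the share, in percent, of sequenced 8-mers fitting a motif pattern.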

| Sequence | binding signal |
| --- | --- |
| ATTAAAAT | 0.228 % of ANNNNAAN 8-mers |
| AGGTGAAT | 0.071 % of ANNNNAAN 8-mers |
| AGGACAAC | 0.0187 % of ANNNNAAN 8-mers |
| ACTTTAAT | 0.0558 % of ANNNNAAN 8-mers |
| AGATGAAG | 0.0316 % of ANNNNAAN 8-mers |
| ATTTAAAT | 0.709 % of ANNNNAAN 8-mers |
| ATCTAAAC | 0.0379 % of ANNNNAAN 8-mers |
| ACATAAAG | 0.0663 % of ANNNNAAN 8-mers |
| ATCGGAAT | 0.0581 % of ANNNNAAN 8-mers |
| AGGGCAAT | 0.0457 % of ANNNNAAN 8-mers |
| AAGATAAG | 0.046 % of ANNNNAAN 8-mers |
| ACTGGAAT | 0.0558 % of ANNNNAAN 8-mers |
| ACACTAAT | 0.0316 % of ANNNNAAN 8-mers |
| ATCAAAAC | 0.0539 % of ANNNNAAN 8-mers |
| AGCTCAAA | 0.0242 % of ANNNNAAN 8-mers |
| AATGCAAT | 0.089 % of ANNNNAAN 8-mers |
| AAGGTAAG | 0.0468 % of ANNNNAAN 8-mers |
| ACTACAAG | 0.0183 % of ANNNNAAN 8-mers |
| AGATGAAA | 0.0718 % of ANNNNAAN 8-mers |
| ATAAAAAC | 0.0562 % of ANNNNAAN 8-mers |

| Sequence | binding signal |
| --- | --- |
| AGACAAAT | 0.187 % of ANNNNAAN 8-mers |
| AAATCAAG | 0.132 % of ANNNNAAN 8-mers |
| AACGGAAG | 0.0164 % of ANNNNAAN 8-mers |
| ACGGGAAT | 0.0574 % of ANNNNAAN 8-mers |
| AGCGGAAG | 0.0215 % of ANNNNAAN 8-mers |
| ATTGAAAG | 0.0632 % of ANNNNAAN 8-mers |
| AGGCCAAC | 0.0113 % of ANNNNAAN 8-mers |
| ATCCGAAC | 0.0238 % of ANNNNAAN 8-mers |
| ATCAGAAG | 0.0359 % of ANNNNAAN 8-mers |
| AGCATAAA | 0.0566 % of ANNNNAAN 8-mers |
| ACGAAAAA | 0.0578 % of ANNNNAAN 8-mers |
| AGTACAAA | 0.0375 % of ANNNNAAN 8-mers |
| ATAAGAAC | 0.0332 % of ANNNNAAN 8-mers |
| AGAGTAAG | 0.039 % of ANNNNAAN 8-mers |
| ATTCAAAG | 0.314 % of ANNNNAAN 8-mers |
| AGGGCAAG | 0.0332 % of ANNNNAAN 8-mers |
| AAAGAAAG | 0.08 % of ANNNNAAN 8-mers |
| ATCACAAT | 0.039 % of ANNNNAAN 8-mers |
| AACCGAAT | 0.0324 % of ANNNNAAN 8-mers |
| AGTTGAAC | 0.0258 % of ANNNNAAN 8-mers |

Each sequence was assayed against T1, POU2 (OCT2 POU domain);BOB1 (OBF1, OCA-B) (human;human, UniProt P09086;Q16633 175-386;1-256, |) in the same assay as above. Settings: protein: recombinant;recombinant; copies: 1;1; dsDNA, one strand shown.
T1 sequence 1: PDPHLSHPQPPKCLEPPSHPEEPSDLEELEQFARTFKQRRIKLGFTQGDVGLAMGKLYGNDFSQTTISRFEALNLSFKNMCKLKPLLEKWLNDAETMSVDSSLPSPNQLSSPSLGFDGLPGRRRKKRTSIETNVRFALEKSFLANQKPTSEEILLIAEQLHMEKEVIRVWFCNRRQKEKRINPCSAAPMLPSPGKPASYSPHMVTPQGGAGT
T1 sequence 2: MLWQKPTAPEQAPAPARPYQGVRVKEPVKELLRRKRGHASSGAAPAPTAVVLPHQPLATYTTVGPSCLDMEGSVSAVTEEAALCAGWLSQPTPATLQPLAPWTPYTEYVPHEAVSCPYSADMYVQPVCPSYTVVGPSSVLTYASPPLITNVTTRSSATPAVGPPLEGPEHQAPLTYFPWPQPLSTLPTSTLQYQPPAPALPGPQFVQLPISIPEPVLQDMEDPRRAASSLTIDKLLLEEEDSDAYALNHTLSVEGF
Outline: as §1

| Sequence | binding signal |
| --- | --- |
| ATTAAAAT | 0.204 % of ANNNNAAN 8-mers |
| AGGTGAAT | 0.102 % of ANNNNAAN 8-mers |
| AGGACAAC | 0.0206 % of ANNNNAAN 8-mers |
| ACTTTAAT | 0.066 % of ANNNNAAN 8-mers |
| AGATGAAG | 0.0297 % of ANNNNAAN 8-mers |
| ATTTAAAT | 0.832 % of ANNNNAAN 8-mers |
| ATCTAAAC | 0.0495 % of ANNNNAAN 8-mers |
| ACATAAAG | 0.0759 % of ANNNNAAN 8-mers |
| ATCGGAAT | 0.0768 % of ANNNNAAN 8-mers |
| AGGGCAAT | 0.0611 % of ANNNNAAN 8-mers |
| AAGATAAG | 0.0429 % of ANNNNAAN 8-mers |
| ACTGGAAT | 0.0817 % of ANNNNAAN 8-mers |
| ACACTAAT | 0.0438 % of ANNNNAAN 8-mers |
| ATCAAAAC | 0.0347 % of ANNNNAAN 8-mers |
| AGCTCAAA | 0.0264 % of ANNNNAAN 8-mers |
| AATGCAAT | 0.0916 % of ANNNNAAN 8-mers |
| AAGGTAAG | 0.0545 % of ANNNNAAN 8-mers |
| ACTACAAG | 0.0231 % of ANNNNAAN 8-mers |
| AGATGAAA | 0.0611 % of ANNNNAAN 8-mers |
| ATAAAAAC | 0.0495 % of ANNNNAAN 8-mers |

| Sequence | binding signal |
| --- | --- |
| AGACAAAT | 0.105 % of ANNNNAAN 8-mers |
| AAATCAAG | 0.128 % of ANNNNAAN 8-mers |
| AACGGAAG | 0.0206 % of ANNNNAAN 8-mers |
| ACGGGAAT | 0.0759 % of ANNNNAAN 8-mers |
| AGCGGAAG | 0.0173 % of ANNNNAAN 8-mers |
| ATTGAAAG | 0.0611 % of ANNNNAAN 8-mers |
| AGGCCAAC | 0.0157 % of ANNNNAAN 8-mers |
| ATCCGAAC | 0.0198 % of ANNNNAAN 8-mers |
| ATCAGAAG | 0.033 % of ANNNNAAN 8-mers |
| AGCATAAA | 0.0867 % of ANNNNAAN 8-mers |
| ACGAAAAA | 0.0355 % of ANNNNAAN 8-mers |
| AGTACAAA | 0.0446 % of ANNNNAAN 8-mers |
| ATAAGAAC | 0.0438 % of ANNNNAAN 8-mers |
| AGAGTAAG | 0.0297 % of ANNNNAAN 8-mers |
| ATTCAAAG | 0.242 % of ANNNNAAN 8-mers |
| AGGGCAAG | 0.0363 % of ANNNNAAN 8-mers |
| AAAGAAAG | 0.0619 % of ANNNNAAN 8-mers |
| ATCACAAT | 0.0487 % of ANNNNAAN 8-mers |
| AACCGAAT | 0.0487 % of ANNNNAAN 8-mers |
| AGTTGAAC | 0.0338 % of ANNNNAAN 8-mers |
